Measured values from PubChem BioAssay AID1159580 (chemical genetic matrix, 2015).
Values joined by “and” are separate entries in the source; they are usually repeats but may differ in a detail not shown here. Equal entries are not always repeated. Out of some 5,500 compounds screened, about 2,000 (36%) were called active. Roughly 18% stayed inconclusive and do not appear here. Rule as the data show it: active = normalized growth mostly below about 0.91 (no sharp cut-off); inconclusive = no clear call, values can overlap the other calls; inactive = mostly above about 0.92. Some of the results follow.

Assay: chemical genetic growth profiling, strain panel (AID 1159580);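 also: tested at 20 µM; growth read once vehicle control cultures reached saturation at 30 °C; 1 = growth at the plate median or of vehicle wells; lower values mean less growth of the strain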
Settings: growth OD

Measured: normalized growth

Cc1c(NC(C)C)c(=O)n(-c2ccccc2)n1C
inactive: S. cerevisiae deletion strains, locus YAL013W, strain DEP1, hits give low values 1 | S. cerevisiae deletion strains, locus YBR021W, strain FUR4, hits give low values 0.994 | S. cerevisiae deletion strains, locus YBR229C, strain ROT2, hits give low values 0.989 | S. cerevisiae deletion strains, locus YCL029C, strain bik1, hits give low values 0.983 | S. cerevisiae deletion strains, locus YDL035C, strain GPR1, hits give low values 1.02 | S. cerevisiae deletion strains, locus YDL074C, strain BRE1, hits give low values 0.987 | S. cerevisiae deletion strains, locus YDL101C, strain DUN1, hits give low values 0.985 | S. cerevisiae deletion strains, locus YDL134C, strain PPH21, hits give low values 0.996 | S. cerevisiae deletion strains, locus YDL185W, strain tfp1, hits give low values 0.984 | S. cerevisiae deletion strains, locus YDL192W, strain arf1, hits give low values 0.995 | S. cerevisiae deletion strains, locus YDR101C, strain arx1, hits give low values 0.984 | S. cerevisiae deletion strains, locus YDR150W, strain NUM1, hits give low values 1 | S. cerevisiae deletion strains, locus YDR162C, strain NBP2, hits give low values 1.01 | S. cerevisiae deletion strains, locus YDR318W, strain mcm21, hits give low values 0.98 | S. cerevisiae deletion strains, locus YDR388W, hits give low values 0.974 | S. cerevisiae deletion strains, locus YDR502C, strain sam2, hits give low values 1 | S. cerevisiae deletion strains, locus YEL061C, strain CIN8, hits give low values 1 | S. cerevisiae deletion strains, locus YER110C, hits give low values 0.984 | S. cerevisiae deletion strains, locus YER155C, strain BEM2, hits give low values 0.99 | S. cerevisiae deletion strains, locus YER167W, strain BCK2, hits give low values 1 | S. cerevisiae deletion strains, locus YGL078C, strain dbp3, hits give low values 0.995 | S. cerevisiae deletion strains, locus YGL086W, strain mad1, hits give low values 1 | S. cerevisiae deletion strains, locus YGL248W, strain PDE1, hits give low values 1 | S. cerevisiae deletion strains, locus YGR078C, strain PAC10, hits give low values 0.987 | S. cerevisiae deletion strains, locus YGR135W, strain pre9, hits give low values 0.983 | S. cerevisiae deletion strains, locus YGR229C, strain SMI1, hits give low values 0.998 | S. cerevisiae deletion strains, locus YGR252W, strain gcn5, hits give low values 1.09 | S. cerevisiae deletion strains, locus YHR030C, strain SLT2, hits give low values 0.998 and 1.03 | S. cerevisiae deletion strains, locus YHR079C, strain IRE1 (second series), hits give low values 0.98 | S. cerevisiae deletion strains, locus YHR079C, strain IRE1, hits give low values 1.03 | S. cerevisiae deletion strains, locus YHR094C, strain hxt1, hits give low values 0.98 | S. cerevisiae deletion strains, locus YHR129C, strain ARP1, hits give low values 0.991 | S. cerevisiae deletion strains, locus YHR200W, strain rpn10, hits give low values 0.981 | S. cerevisiae deletion strains, locus YIL066C, strain RNR3, hits give low values 0.998 | S. cerevisiae deletion strains, locus YIL073C, strain SPO22, hits give low values 1 | S. cerevisiae deletion strains, locus YIL125W, strain kgd1, hits give low values 0.99 | S. cerevisiae deletion strains, locus YIR030C, strain dcg1, hits give low values 0.986 | S. cerevisiae deletion strains, locus YJL095W, strain BCK1, hits give low values 0.99 and 1.03 | S. cerevisiae deletion strains, locus YJL134W, strain LCB3, hits give low values 0.998 | S. cerevisiae deletion strains, locus YJL168C, strain set2, hits give low values 0.98 | S. cerevisiae deletion strains, locus YJL187C, strain SWE1 (second series), hits give low values 0.984 | S. cerevisiae deletion strains, locus YJR043C, strain POL32, hits give low values 1 | S. cerevisiae deletion strains, locus YJR066W, strain TOR1, hits give low values 0.962 | S. cerevisiae deletion strains, locus YJR075W, strain HOC1, hits give low values 0.994 | S. cerevisiae deletion strains, locus YKL009W, strain mrt4, hits give low values 0.999 | S. cerevisiae deletion strains, locus YKL068W, hits give low values 0.989 | S. cerevisiae deletion strains, locus YKL085W, strain MDH1 (second series), hits give low values 1 | S. cerevisiae deletion strains, locus YKL085W, strain MDH1, hits give low values 1 | S. cerevisiae deletion strains, locus YKL190W, strain CNB1, hits give low values 1 | S. cerevisiae deletion strains, locus YKR001C, strain vps1, hits give low values 0.992 | S. cerevisiae deletion strains, locus YLR039C, strain RIC1, hits give low values 1.05 | S. cerevisiae deletion strains, locus YLR058C, strain SHM2, hits give low values 0.988 | S. cerevisiae deletion strains, locus YLR102C, strain apc9, hits give low values 0.98 | S. cerevisiae deletion strains, locus YLR113W, strain HOG1, hits give low values 1.05 | S. cerevisiae deletion strains, locus YLR262C, strain YPT6, hits give low values 1.01 | S. cerevisiae deletion strains, locus YLR268W, strain sec22, hits give low values 0.925 | S. cerevisiae deletion strains, locus YLR330W, strain CHS5, hits give low values 1.01 | S. cerevisiae deletion strains, locus YLR342W, strain FKS1 (second series), hits give low values 1.04 | S. cerevisiae deletion strains, locus YLR371W, strain rom2, hits give low values 0.974 | S. cerevisiae deletion strains, locus YLR418C, strain cdc73, hits give low values 0.957 | S. cerevisiae deletion strains, locus YML016C, strain PPZ1, hits give low values 0.988 | S. cerevisiae deletion strains, locus YML032C, strain rad52, hits give low values 0.964 | S. cerevisiae deletion strains, locus YML124C, strain tub3, hits give low values 0.985 | S. cerevisiae deletion strains, locus YMR078C, strain ctf18, hits give low values 0.989 | S. cerevisiae deletion strains, locus YMR223W, strain ubp8, hits give low values 1.01 | S. cerevisiae deletion strains, locus YMR263W, strain SAP30, hits give low values 1 | S. cerevisiae deletion strains, locus YMR307W, strain GAS1, hits give low values 0.978 | S. cerevisiae deletion strains, locus YNL067W, strain RPL9B, hits give low values 0.986 | S. cerevisiae deletion strains, locus YNL128W, strain TEP1, hits give low values 1 | S. cerevisiae deletion strains, locus YNL153C, strain GIM3, hits give low values 0.986 | S. cerevisiae deletion strains, locus YNL183C, strain NPR1, hits give low values 0.974 | S. cerevisiae deletion strains, locus YNL233W, strain BNI4, hits give low values 0.986 | S. cerevisiae deletion strains, locus YNL250W, strain rad50, hits give low values 0.977 | S. cerevisiae deletion strains, locus YNL271C, strain bni1, hits give low values 0.986 | S. cerevisiae deletion strains, locus YNL298W, strain CLA4, hits give low values 0.971 | S. cerevisiae deletion strains, locus YNL307C, strain MCK1, hits give low values 0.982 | S. cerevisiae deletion strains, locus YNL322C, strain KRE1, hits give low values 0.993 | S. cerevisiae deletion strains, locus YNR052C, strain pop2, hits give low values 0.991 | S. cerevisiae deletion strains, locus YOL006C, strain TOP1, hits give low values 0.927 | S. cerevisiae deletion strains, locus YOL012C, strain htz1 1.17 | S. cerevisiae deletion strains, locus YOL147C, strain pex11, hits give low values 0.991 | S. cerevisiae deletion strains, locus YOR061W, strain CKA2, hits give low values 0.997 | S. cerevisiae deletion strains, locus YOR069W, strain VPS5, hits give low values 0.988 | S. cerevisiae deletion strains, locus YOR136W, strain idh2, hits give low values 0.971 | S. cerevisiae deletion strains, locus YOR144C, strain elg1, hits give low values 0.97 | S. cerevisiae deletion strains, locus YOR184W, strain ser1, hits give low values 0.985 | S. cerevisiae deletion strains, locus YOR231W, strain MKK1, hits give low values 1.04 | S. cerevisiae deletion strains, locus YOR316C, strain cot1, hits give low values 0.982 | S. cerevisiae deletion strains, locus YPL055C, strain LGE1, hits give low values 1.01 | S. cerevisiae deletion strains, locus YPL241C, strain CIN2, hits give low values 1 | S. cerevisiae deletion strains, locus YPL256C, strain CLN2, hits give low values 1.09 | S. cerevisiae deletion strains, locus YPR119W, strain clb2, hits give low values 0.982 | S. cerevisiae deletion strains, locus YPR141C, strain kar3, hits give low values 0.975 | S. cerevisiae deletion strains, locus YPR163C, strain tif3, hits give low values 0.982 | S. cerevisiae deletion strains, locus YPR167C, strain met16, hits give low values 0.971 | S. cerevisiae deletion strains, strain wtn01, hits give low values 0.971 | S. cerevisiae strains, strain wild type, hits give low values 0.995
